Screening results from PubChem BioAssay.
Shown are actives, neighbours in structure and some others; about 3.1% of the full set was active somewhere.
KKLEB cytotox: CF airway cell cytotoxicity counter-screen | KKLEB CF airway cells viability, ATPlite luminescence, overnight; hits give low values; cells stimulated with P. aeruginosa culture filtrate | activity change (cytotoxicity), % at 5 µM | 360,000 tested, 0.36% active | AID 602141;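 active = corrected activity change at or below -50% at 5 µM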
C8 TRAIL sens: sensitizes caspase-8 expressing cells to TRAIL; NB7+C8 cells + TRAIL, ATPlite viability luminescence; inhibition (viability loss, TRAIL sensitization), % at 10 µM; 360,000 tested, 1% active; AID 624354;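 active = compounds causing at least 50% loss of cell viability in the single-dose screen, relative to plate controls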
CF NFkB block: cystic fibrosis NF-kB activation inhibition. 360,000 tested, 0.86% active. inhibition, % at 5 µM. KKLEB NF-kB-GFP reporter, PAF-induced, GFP fluorescence overnight. AID 588850;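 active = at least 50% inhibition at 5 µM, scaled per plate between neutral and stimulator controls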;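 also: PAF is a Pseudomonas aeruginosa culture filtrate used as stimulus; plate controls were PAF-stimulated DMSO wells for no effect and unstimulated DMSO wells for full effect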
Peg3 prom inh-1: Peg3 promoter activity inhibition; HeLa PEG-Prom luciferase reporter, luminescence, overnight; inhibition, % at 20 µM; 360,000 tested, 1.7% active; AID 588405;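 active = inhibition of at least 50% at 20 µM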
HIF-2a block: inhibitors of HIF-2a; 786-0 RCC cells HIF-2a reporter, luciferase luminescence, overnight; inhibition, % at 18.8 µM; 360,000 tested, 0.72% active;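 active = inhibition of the luminescence signal of 40% or more relative to plate controls, in a single-dose primary screen at 18.75 µM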
PPC-1+TRAIL kill: kills PPC-1 cancer cells in the presence of TRAIL. PPC-1 cells + TRAIL, ATPLite viability luminescence. cell killing (% activity), % at 4 µM or 5 µM. 220,000 tested, 0.41% active;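 active = cell killing above 50% in the first pass at 4 µM, then a duplicate retest at 5 µM averaging 50% or more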;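 also: plate controls were cells with TRAIL plus DMSO for no effect and medium-only wells lacking cells for full effect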
Peg3 prom inh-2: confirmation of Peg3 promoter inhibitors | shares compounds with Peg3 prom inh-1 | HeLa PEG-Prom luciferase reporter, luminescence, overnight | inhibition, % at 20 µM | 1,300 tested, 84% active | AID 602417;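 active = at 20 µM dose, 40% or more inhibition averaged across four replicates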
Numbers without * were called inactive.

For CCCCN(C)C(=O)c1ccc(Nc2nc(C(N)CCc3ccccc3)cs2)nc1 (configuration not stated) the results were KKLEB cytotox 2, C8 TRAIL sens 19, CF NFkB block -12, Peg3 prom inh-1 61*, HIF-2a block -14 and Peg3 prom inh-2 83*.
`CN(CC(=O)Nc1ccccc1Br)C(=O)CNC(=O)Cc1cccc2ccccc12` gave KKLEB cytotox 24, C8 TRAIL sens -18, CF NFkB block -18, Peg3 prom inh-1 18 and HIF-2a block 3.
COC(=O)C1=C(C(=O)OC)C(C(=O)OC)C(C(=O)OC)C(C(=O)OC)(C(=O)OC)C(C(=O)OC)=C1C(=O)OC (configuration not stated) was read as KKLEB cytotox -6, C8 TRAIL sens 11, CF NFkB block 11, Peg3 prom inh-1 107*, HIF-2a block 30 and Peg3 prom inh-2 99*.
Screening COCCCNC(=O)c1ccc(Cn2c(=O)c3ccccc3n(Cc3ccccc3C#N)c2=O)cc1 returned KKLEB cytotox 1, C8 TRAIL sens 22, CF NFkB block 7, Peg3 prom inh-1 54*, HIF-2a block 13, PPC-1+TRAIL kill -3 and Peg3 prom inh-2 57*.
`CCc1ccc(OCCNc2cc(N3CCNC(C)C3)ccc2[N+](=O)[O-])cc1` (configuration not stated) gave KKLEB cytotox -36, C8 TRAIL sens 20, CF NFkB block 28, Peg3 prom inh-1 100*, HIF-2a block -4 and Peg3 prom inh-2 100*.
CC(C)CC(N)c1csc(Nc2ccc(C(=O)c3ccccc3)cc2)n1 (configuration not stated) was read as KKLEB cytotox -22, C8 TRAIL sens 13, CF NFkB block 39, Peg3 prom inh-1 53*, HIF-2a block 2 and Peg3 prom inh-2 94*.
For CCN(CC)c1c(C)nc2ccc(C(=O)N3CCN(C(=O)c4ccco4)CC3)cn12 the results were KKLEB cytotox 2, C8 TRAIL sens -3, CF NFkB block 4, Peg3 prom inh-1 8 and HIF-2a block 10.
Cc1csc(N=Cc2ccc([N+](=O)[O-])o2)n1 was read as KKLEB cytotox 5, C8 TRAIL sens -22, CF NFkB block 40, Peg3 prom inh-1 4 and HIF-2a block 10.
COC(=O)C1=C(C)N(Cc2ccccc2)C(=NCCc2c[nH]c3ccccc23)N[C@H]1c1cccc(C(F)(F)F)c1 was read as KKLEB cytotox -29, C8 TRAIL sens 52*, CF NFkB block 28, Peg3 prom inh-1 99*, HIF-2a block -12 and Peg3 prom inh-2 98*.
For COc1ccc(S(=O)(=O)NC(=O)C2(C)CCN2C(=O)Cc2ccc(C(C)(C)C)cc2)cc1 (configuration not stated) the results were KKLEB cytotox -8, C8 TRAIL sens 6, CF NFkB block 4, Peg3 prom inh-1 12 and HIF-2a block 0.
`CN(C)CCc1cc2c(c3c1ccc1ccccc13)OCO2` gave KKLEB cytotox -3, C8 TRAIL sens 2, CF NFkB block -38, Peg3 prom inh-1 93*, HIF-2a block 34 and Peg3 prom inh-2 93*.
Cc1cccc2c(SCC(N)=O)nc(-c3ccccc3)nc12 was read as KKLEB cytotox 0, C8 TRAIL sens -4, CF NFkB block -4, Peg3 prom inh-1 51*, HIF-2a block 10 and Peg3 prom inh-2 33.
CCOc1ccc(NC(=O)CN(C)S(=O)(=O)c2cccc3cccnc23)cc1 was read as KKLEB cytotox 19, C8 TRAIL sens 11, CF NFkB block -21, Peg3 prom inh-1 -22 and HIF-2a block -18.
`O=C(CSc1nc2ccccc2c(=O)n1CC1CCCO1)Nc1ccc(F)cc1` (configuration not stated) gave KKLEB cytotox -8, C8 TRAIL sens 6, CF NFkB block 6, Peg3 prom inh-1 17 and HIF-2a block 1.
For Fc1cccc(F)c1[B-](F)(F)F the results were KKLEB cytotox -7, C8 TRAIL sens 1, CF NFkB block 0, Peg3 prom inh-1 0 and HIF-2a block 13.
For CC1=NN(c2cccc(C(=O)O)c2)C(=O)/C1=C\C=C/c1ccccc1 the results were KKLEB cytotox -15, C8 TRAIL sens -20, CF NFkB block 64*, Peg3 prom inh-1 78*, HIF-2a block 59*, PPC-1+TRAIL kill 9 and Peg3 prom inh-2 52*.
`COc1ccc(N(CC(=O)NCc2ccc(F)cc2)C(=O)c2snc(C(N)=O)c2N)cc1` gave KKLEB cytotox -7, C8 TRAIL sens 0, CF NFkB block 7, Peg3 prom inh-1 0 and HIF-2a block 10.
For CCN1CCN(c2ncc(C(=O)Nc3cc(Cl)ccc3OC)c3ccccc23)CC1 the results were KKLEB cytotox -5, C8 TRAIL sens 20, CF NFkB block 19, Peg3 prom inh-1 61*, HIF-2a block 5, PPC-1+TRAIL kill 22 and Peg3 prom inh-2 57*.
`CN1CCC2(CC1)N=C(c1ccc(F)cc1)C(=S)N2C(=O)c1ccc(C(C)(C)C)cc1` gave KKLEB cytotox 0, C8 TRAIL sens 5, CF NFkB block 1, Peg3 prom inh-1 70*, HIF-2a block -12, PPC-1+TRAIL kill 1 and Peg3 prom inh-2 84*.
`O=S(=O)(CC(CN1CCCCC1)N1CCCCC1)c1ccccc1` (configuration not stated) gave KKLEB cytotox -16, C8 TRAIL sens 5, CF NFkB block 50, Peg3 prom inh-1 67*, HIF-2a block -11, PPC-1+TRAIL kill 19 and Peg3 prom inh-2 88*.
CNc1ccc(Cl)cc1S(=O)(=O)c1ccccc1[N+](=O)[O-] was read as KKLEB cytotox -7, C8 TRAIL sens -4, CF NFkB block 22, Peg3 prom inh-1 2 and HIF-2a block 2.
Screening Cc1ccc(-c2cc(-c3ccccc3)nc(Cl)n2)cc1 returned KKLEB cytotox -3, C8 TRAIL sens -15, CF NFkB block -7, Peg3 prom inh-1 -45, HIF-2a block -96 and PPC-1+TRAIL kill 26.
`CC(C)N(C(=O)[C@H]1CC(CC(=O)NCc2cccc(C(F)(F)F)c2)C(=O)N2CCc3c([nH]c4ccccc34)[C@]12C)C(C)C` (some centres not stated) gave KKLEB cytotox -11, C8 TRAIL sens 20, CF NFkB block 24, Peg3 prom inh-1 68*, HIF-2a block 10 and Peg3 prom inh-2 22.
Screening COc1ccc(CCNc2ccc(C(CC(N)=O)NC(=O)c3ccc(Br)cc3)cc2[N+](=O)[O-])cc1 (configuration not stated) returned KKLEB cytotox -19, C8 TRAIL sens 14, CF NFkB block 6, Peg3 prom inh-1 69*, HIF-2a block 20, PPC-1+TRAIL kill 22 and Peg3 prom inh-2 19.
